Reference: PubChem BioAssay (Tox21)
Records with an inconclusive call do not appear. Activity calls are given as the source filed them. Unless noted, calls come from the whole dose curve.

What was measured:
[1] = qHTS assay to identify small molecule agonists of the vitamin D receptor (VDR) signaling pathway - cell viability counter screen (AID 743224; active = well fitted curve in the direction sought with a large enough effect in the repeat runs; an effect the other way counts as inactive or inconclusive; note: series mostly up to about 63 µM; nearly all actives have a fitted effect of over 50% in size)
How it was run: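 Counter screen for cytotoxicity: VDR-bla cells at 2,000 cells/well, 16 h compound exposure, then CellTiter-Glo luminescence after the beta-lactamase measurement.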

[2] = qHTS assay to identify small molecule agonists of the NFkB signaling pathway (AID 1159509; active = well fitted curve in the direction sought with a large enough effect in the signal ratio in the repeat runs, not every such curve was filed as active; the % refers to the signal ratio; note: series mostly up to about 61 µM)
How it was run: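 Beta-lactamase reporter assay run in quantitative high-throughput format on an NF-kB-responsive ME-180 line, with 5 hr compound treatment and a FRET-based blue/green fluorescence readout.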

[3] = qHTS assay to identify small molecule agonists of the NFkB signaling pathway - cell viability counter screen (AID 1159515); note: series mostly up to about 61 µM; nearly all actives have a fitted effect of over 55% in size
How it was run: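 Counter screen run alongside the NFkB-bla agonist assay: ME-180 reporter cells exposed to compounds for 5 hr, then lysed with CellTiter-Glo in the same wells. Luminescence, read after 30 min, reflects viable cells.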

[4] = qHTS assay to identify small molecule agonists of the endoplasmic reticulum stress response signaling pathway (AID 1159516; active = well fitted activation curve with a large enough effect in the signal ratio in the repeat runs, not every such curve was filed as active; the % refers to the signal ratio)
How it was run: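 For this screen, HeLa cells stably carrying beta-lactamase under the ER stress response element received test compounds, positive controls or DMSO for 5 hr at 37 C; B/G FRET substrate was then added and dual-wavelength emission recorded.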

[5] = qHTS assay to identify small molecule agonists of the endoplasmic reticulum stress response signaling pathway - cell viability counter screen (AID 1159517); note: series mostly up to about 61 µM; nearly all actives have a fitted effect of over 50% in size
How it was run: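 Cytotoxicity of test compounds toward ESRE-bla HeLa cells was assessed after 5 hr exposure. The luminescent CellTiter-Glo signal was measured 30 min after reagent addition.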

[6] = qHTS assay to identify small molecule antagonists of the retinoid-related orphan receptor gamma (ROR-gamma) signaling pathway - cell viability counter screen (AID 1159520; active = well fitted curve in the direction sought with a large enough effect in the repeat runs; an effect the other way counts as inactive or inconclusive; note: nearly all actives have a fitted effect of over 50% in size)
How it was run: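 Tet-on ROR gamma CHO cells (1,000/well) were plated 4 hr, given compounds in DMSO for 2 hr at 37 C, then induced with 1 uM final doxycycline for 16 hr. Viability was read as ATP by CellTiter-Glo luminescence after 30 min.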

[7] = molecular target: Nuclear receptor ROR-gamma (Homo sapiens) (UniProt P51449); experiment: qHTS assay to identify small molecule antagonists of the retinoid-related orphan receptor gamma (ROR-gamma) signaling pathway (AID 1159521; active = well fitted curve in the direction sought with a large enough effect in the repeat runs; an effect the other way counts as inactive or inconclusive;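 note: CHO cells with doxycycline inducible ROR-gamma driving an RORE luciferase reporter; top concentration of the series differs between compounds; nearly all actives have a fitted effect of over 50% in size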)
How it was run: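 Decreased RORE-driven luciferase luminescence indicates antagonism. Tet-on RORγ CHO cells received compound, then 1 uM final doxycycline 2 h later; signal read after 16 h incubation.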

[8] = qHTS assay to identify small molecule agonists of the AP-1 signaling pathway - cell viability counter screen (AID 1159525); note: nearly all actives have a fitted effect of over 55% in size
How it was run: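 Each titration point was normalised to DMSO and tetra n-octyl ammonium bromide controls. The read was Cell Titer Glo luminescence after 30 min at RT, following 5 h compound exposure of ME-180 AP-1-bla cells at 37 °C.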

[9] = qHTS assay to identify small molecule agonists of the AP-1 signaling pathway (AID 1159526)
[10] = qHTS assay to identify small molecule antagonists of the vitamin D receptor (VDR) signaling pathway - cell viability counter screen (AID 743225; active = well fitted curve in the direction sought with a large enough effect in the repeat runs; an effect the other way counts as inactive or inconclusive; note: nearly all actives have a fitted effect of over 50% in size)
How it was run: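 Parallel cytotoxicity test: VDR-UAS-bla HEK 293T, 3 nM (final) 1-alpha,25-dihydroxyvitamin D3 with test compound, 16 h, 37C. Endpoint is CellTiter-Glo luminescence in the same wells.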

Measured: Potency

CCCN1C[C@H](CSC)C[C@@H]2c3cccc4[nH]cc(c34)C[C@H]21
not listed: [10]
inactive: all other assays above

CCCCCCCCC1CCC(=O)O1 (configuration not stated)
inactive: all assays above

c1ccc2c(c1)ccc1c3ccccc3ccc21
not listed: [10]
inactive: all other assays above

COCCOCCOCCOCCO
not listed: [10]
inactive: all other assays above

CN(C)CCOCCO
not listed: [10]
inactive: all other assays above

O=C1c2ccccc2C(=O)N1CCl
not listed: [10]
inactive: all other assays above

Cc1cccc(OCC(O)CNC(C)(C)C)c1C (configuration not stated)
inactive: all assays above

O=C(NCCc1c[nH]c2ccccc12)c1cccnc1
not listed: [1] | [10]
inactive: all other assays above

C=C(C)C(=O)OCCOP(=O)(O)OCCOC(=O)C(=C)C
not listed: [10]
inactive: all other assays above

OC[C@H](Cc1cccc(O)c1)[C@H](CO)Cc1cccc(O)c1
not listed: [1] | [10]
inactive: all other assays above

CCCCCCCCSCC
not listed: [10]
inactive: all other assays above

COC(=O)CCCCCCCC(=O)OC
not listed: [1]
inactive: all other assays above

CC1(C)S[C@@H]2[C@H](N=CN3CCCCCC3)C(=O)N2[C@H]1C(=O)O
inactive: all assays above

C[C@@H]1O[C@@H](O[C@@H]2[C@@H](O)[C@H](OCCc3ccc(O)c(O)c3)O[C@H](CO[C@@H]3O[C@H](CO)[C@@H](O)[C@H](O)[C@H]3O)[C@H]2OC(=O)/C=C/c2ccc(O)c(O)c2)[C@H](O)[C@H](O)[C@H]1O
inactive: all assays above

COc1ccc(-c2cc(=O)c3c(O)cc(O[C@@H]4O[C@H](CO[C@@H]5O[C@@H](C)[C@H](O)[C@@H](O)[C@H]5O)[C@@H](O)[C@H](O)[C@H]4O)cc3o2)cc1O
inactive: all assays above

O=C(Nc1ccc(Cl)c(Cl)c1)C1CC1
inactive: all assays above

CCCCCOC(=O)CCC
inactive: all assays above

CCCCOCCOC(=O)COc1nc(Cl)c(Cl)cc1Cl
inactive: all assays above

O=C(c1ccc(O)cc1)c1ccc(O)c(O)c1O
inactive: all assays above

C[C@@H](Oc1ccc(CNC(=O)c2cccnc2Oc2ccc3c(c2)OCO3)c(F)c1)C(=O)O
inactive: all assays above

CC1COc2ccccc2N1 (configuration not stated)
inactive: all assays above

O=P(O)(O)OP(=O)(O)O
inactive: all assays above

BrCc1cccc(Oc2ccccc2)c1
inactive: all assays above

CCOC(=O)[C@H](CCc1ccccc1)N[C@@H](C)C(=O)N1C(=O)N(C)C[C@H]1C(=O)O
not listed: [1]
inactive: all other assays above
